USP30 inh: human USP30 deubiquitinase inhibition | Q70CQ3 | purified USP30, Ub-rhodamine cleavage fluorescence | inhibition, % at 25 µM | actives 5.3% (n = 47,000)
USP28 block: blocks human USP28 ubiquitin-rhodamine cleavage | purified USP28, Ub-rhodamine cleavage fluorescence, 30 min | actives 3% (n = 47,000) | Q96RU2 | inhibition, % at 25 µM
USP17 inh: human USP17-like deubiquitinase inhibition; purified USP17, Ub-rhodamine cleavage fluorescence, 3 h; AID 1645855; inhibition, % at 50 µM; actives 6.5% (n = 47,000)
Target sequence (A8MUK1 whole entry, looked up): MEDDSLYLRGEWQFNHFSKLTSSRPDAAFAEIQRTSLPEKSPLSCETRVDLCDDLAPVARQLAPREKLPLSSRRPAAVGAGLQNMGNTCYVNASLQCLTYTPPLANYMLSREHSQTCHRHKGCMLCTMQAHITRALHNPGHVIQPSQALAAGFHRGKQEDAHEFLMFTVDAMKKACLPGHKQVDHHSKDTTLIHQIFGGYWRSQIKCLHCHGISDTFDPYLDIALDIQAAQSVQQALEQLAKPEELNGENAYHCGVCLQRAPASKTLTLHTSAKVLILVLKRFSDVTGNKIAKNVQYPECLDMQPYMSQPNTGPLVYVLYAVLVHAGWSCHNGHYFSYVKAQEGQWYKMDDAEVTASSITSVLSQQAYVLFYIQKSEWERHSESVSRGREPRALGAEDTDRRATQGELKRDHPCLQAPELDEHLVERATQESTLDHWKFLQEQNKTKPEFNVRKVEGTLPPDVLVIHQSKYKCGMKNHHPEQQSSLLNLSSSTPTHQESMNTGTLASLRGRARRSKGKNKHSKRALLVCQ
OTUD3 block: blocks human OTUD3 ubiquitin-rhodamine cleavage; Q5T2D3; purified OTUD3, Ub-rhodamine fluorescence, 2 h; inhibition, % at 25 µM; actives 0.7% (n = 47,000); AID 1645858
An asterisk follows results filed as active; i = inactive; . = not tested or not shown. A selection: hits, their analogues and other compounds. The true share with any hit is near 11%. Rule as the data show it: active = inhibition above about 30%; inactive = the rest.

SMILES	USP30 inh	USP28 block	USP17 inh	OTUD3 block
OCc1ccc(CN2CCC[C@H]2c2nc(-c3ccc(F)cn3)no2)o1	-119	-26	-34	-19
Cc1cccc(NC(=O)Cn2cc(S(=O)(=O)N3CCOCC3)ccc2=O)c1	16	-1	3	-3
Cn1c(NC(=O)c2ccc(Cl)cc2)c(-c2ccccc2)c(=O)c2ccccc21	0	-10	4	-2
Cc1sc2ncnc(OCC(=O)c3cc(F)ccc3F)c2c1C	7	-5	2	-9
COc1cccc(NC(=O)N2CCN(C3=CC4=NC(C)CN4C=N3)CC2)c1 (configuration not stated)	0	20	-6	5
Cc1ccc(S(=O)(=O)n2ccn(C(=O)c3ccc(OC(C)C)cc3)c2=O)cc1	-6	1	-56	0
CCOc1ccc(C(=O)CCC(=O)Nc2cccc(S(=O)(=O)Nc3cccc(Cl)c3)c2)cc1	-47	-3	32*	-8
Cc1ccc(NC(=O)COc2ccc(-c3nc(C(C)C)no3)cc2)c(F)c1	32*	6	37*	10
COc1ccccc1CNC(=O)CN1CCC2(CC1)N=C(c1ccc(Cl)cc1)C(=O)N2	-4	-15	-25	-3
O=C(N[C@@H]1C[C@@H](Oc2ccccc2)[C@H](O)[C@H]1N1CCC(O)CC1)C1CCOCC1	i	-179	-165	-139
O=C(/C=C\c1ccc2c(c1)OCO2)Nc1c2c(nn1-c1ccc(Cl)cc1)CS(=O)(=O)C2	47*	36*	57*	39*
Cc1cc(Oc2ccc(F)cc2F)nc2ccccc12	-1	31*	-3	5
Cc1ccc(NC(=O)CSc2nnc(-c3cccnc3)o2)cc1F	22	16	14	17
CC(C)(C)c1cc(CCC(=O)Nc2c3c(nc4c2CCC4)CCCC3)cc(C(C)(C)C)c1O	77*	34*	0	26
O=C(COc1ccccc1-c1nnc(-c2ccccc2)o1)NCc1ccc(F)cc1	23	11	22	13
O=C(Nc1ccc2sccc2c1)c1ccc(F)cc1	58*	10	49*	0
COCc1cc(=O)n(Cc2cc(C)ccc2C)c(N2CCCC2)n1	-8	-11	2	0
Cc1cccc(C(=O)Nc2ccc(N3CCCCC3)c(NC(=O)Nc3ccccc3Cl)c2)c1	-13	-6	-1	-1
CN1CC2(CC1=O)CN(C(=O)Nc1ccccc1)CCN(S(C)(=O)=O)C2 (configuration not stated)	28	12	.	25
COc1cccc(NC(=O)C2CCC(CNS(=O)(=O)c3ccc4c(c3)C(C)(C)C(=O)N4C)CC2)c1 (configuration not stated)	0	76*	0	-7
Oc1ccc(-c2nnc(Nc3ccc(Cl)c(Cl)c3)c3ccccc23)cc1	-29	20	49*	7
Fc1ccc(Cc2nc(-c3ccc4nncn4c3)no2)cc1	-1	58*	1	-1
Cc1cccc(NC(=O)Cn2c(N3CCOCC3)nc(C)cc2=O)c1	1	-11	-1	-6
O=C1CC(O)C(O)c2cccc(O)c21 (configuration not stated)	-4	34*	90*	26
Cc1nc(-c2ccccc2)sc1C(=O)CSc1ccc(F)cc1	32*	20	14	20
SMILES	USP30 inh	USP28 block	USP17 inh	OTUD3 block
O=C(CC1C(=O)Nc2nc(-c3ccccc3)nn21)Nc1cccc2ccccc12 (configuration not stated)	-4	0	84*	-5
O=C(CCCCCn1c(=O)[nH]c2ccccc2c1=O)NCc1ccccc1Cl	48*	19	25	18
Cc1ccc(N(CC(=O)N2CCCc3ccccc32)S(=O)(=O)c2ccc3c(c2)OCCO3)cc1	32*	13	7	21
O=C(Cn1c(NCc2ccccc2)nc2ccccc21)NCC(F)(F)F	52*	27	45*	10
CC(C)CC1NC(=O)C2CC(O)CN2C1=O (configuration not stated)	37*	20	19	13
C[C@H]1CN(C(=O)Nc2ccc3c(c2)CCC3)C[C@@H]1c1nc(-c2cccnc2)no1	-6	5	.	-3
Cc1cc(Cl)ccc1NC(=O)c1cc(-c2cccnc2)n[nH]1	23	93*	67*	-1
O=C(NCCN1CCOCC1)C1CCN(S(=O)(=O)c2ccc(Cl)cc2)CC1	35*	6	14	10
COc1cccc(-c2nnc(Cc3nc(-c4cccc(C)c4)no3)o2)c1	-145	-16	2	-52
COc1ccc(-c2nnc(SCc3ccccc3C#N)o2)c(OC)c1	50*	14	25	13
Cc1cc2c(cc(C(=O)NC3CC3)n2C)s1	-29	1	-4	3
O=C(Nc1ccccc1F)c1sccc1Oc1ccc([N+](=O)[O-])cc1F	40*	17	45*	17
O=C(c1cccnn1)N1CCC[C@@]2(C[C@@H](Oc3ccccc3F)CO2)C1	11	5	0	6
CCOc1ccc([C@@H]2c3c(C)nn(-c4ccccc4)c3NC(=O)[C@H]2NC(=O)c2cccc(C)c2)cc1	3	15	8	5
COc1cccc(NC(=O)c2ccc3noc(-c4ccc(Cl)cc4)c3c2)c1	0	0	58*	0
O=C(NCC1CC1)C1CCN(c2cnc(N3CCCCCC3)nc2)CC1	.	.	-27	0
CCCc1cc(Nc2ccc(C(=O)NC3CC3)cc2)n2nc(-c3cccnc3)nc2n1	3	5	9	2
CC(C)Cn1c(=O)c2cc(C(=O)NCc3ccncc3)nn2c2ccccc21	-1	0	4	-6
CCCCCC1CC2=C(C(=O)OC2=O)C(O)C(O)(CCCC)CC2=C1C(=O)OC2=O (configuration not stated)	9	22	15	27
O=C1NC2(CCN(C(=O)NCCc3ccccc3)CC2)[C@@H]2CN(c3ncccn3)C[C@H]12	6	0	-2	0
O=C(/C=C/c1ccccc1)N1CCc2[nH]nc(-c3ccc(F)cc3)c2C1	-1	-1	0	-11
Cc1[nH]c(C(=O)NC2CCCCCC2)c(C)c1S(=O)(=O)N1CCCC1	-34	-10	43*	-1
O=C(NCc1ccc(F)cc1)c1nnc(Cc2ccc(Cl)cc2)o1	3	1	4	0
COc1ccccc1C(CNC(=O)c1ccc(OCC(C)C)cc1)N(C)C (configuration not stated)	2	0	-22	-3
CN1CCN(c2ccc3nnc(CCC(=O)NCCC4=CCCCC4)n3n2)CC1	-36	-19	-3	-21
CC(=O)N1CCc2cc(S(=O)(=O)NC(CC(C)C)C(=O)N3CCC(Cc4ccccc4)CC3)ccc21 (configuration not stated)	-1	7	-1	-5

Bioassay records from PubChem BioAssay.
